High-throughput results as filed in PubChem BioAssay.
Hits are enriched below; roughly 15% of the tested compounds scored in any of these assays.
HCMV antiviral: qHTS Assay for inhibitors of the human cytomegalovirus (HCMV); AID 1259415, 2018; HFF cells, HCMV-luciferase reporter, 72 h; hits give low values; hit rate 4.5% among 410,000; activity change, negative = inhibition, % at 57.5 µM; in the data active means activity change below about -60%; inconclusive means no clear call, values can overlap the other calls; inactive means above about -39%; further: on the % scale 0 is the no-effect control and ±100 the full control effect
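After 16 h attachment at 37C, HFF cells received test compound and HCMV-luciferase (1 PFU/cell); reporter luminescence read 72 h later, data normalized against buffer-only and known inhibitor Salinomycin.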
SARS PLpro yeast: qHTS of Yeast-based Assay for SARS-CoV PLP. hit rate 0.19% among 330,000. Potency, µM (titrated, usually from 32.9 µM), inactives show at the top dose activity, positive = growth rescue, actives largely listed as activators. S. cerevisiae expressing SARS-CoV PLpro, growth rescue; calls by dose curve; further: potency means the concentration at half of the fitted maximal effect; 0% is about no effect; nearly all actives have a fitted effect of over 55% in size
Sm TGR block: qHTS Assay for the Inhibitors of Schistosoma Mansoni Peroxiredoxins. hit rate 3% among 360,000. Schistosoma mansoni thioredoxin glutathione reductase (TGR), Q962Y6. Potency, µM (top dose mostly 114 µM), for inactives: at the top dose activity change, negative = inhibition, most hits filed as inhibitors. purified TGR, DTNB reduction, TNB absorbance 405 nm; further: potency means the concentration at half of the fitted maximal effect; on the % scale 0 is the no-effect control and ±100 the full control effect; nearly all actives have a fitted effect of over 60% in size
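First, TGR (20 nM dispensed) and NADPH were mixed with compound. Second, a 15 min room-temperature incubation followed. Third, further NADPH and then DTNB were added to start the reaction. Finally, TNB absorbance was monitored kinetically.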
Pf growth 48h: Primary qHTS for delayed death inhibitors of the malarial parasite plastid, 48 hour incubation | AID 504832, 2011 | P. falciparum luciferase growth in erythrocytes, 48 h | Potency, µM (highest dose often 28.7 µM), for the others: top-dose activity change, negative = inhibition, most hits filed as inhibitors | hit rate 5.9% among 310,000; further: potency means the concentration at half of the fitted maximal effect; on the % scale 0 is the no-effect control and ±100 the full control effect
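Growth was read as firefly luciferase luminescence after a 48 h, 37 C, 5% CO2 exposure of compounds to reporter-bearing P. falciparum cultures (0.1% parasitemia, 2% hematocrit final) in Albumax-supplemented RPMI 1640.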
HCV inhibitor: qHTS Assay for Inhibitors of Hepatitis C Virus (HCV) | hit rate 3.4% among 340,000 | Potency, µM (top dose mostly 41.8 µM), for the others: at the highest dose activity change, negative = inhibition, hits mostly inhibitors | AID 651820, 2012 | Huh7.5.1 HCVcc-Cre infection, luciferase reporter, 44 h; further: potency means the concentration at half of the fitted maximal effect; on the % scale 0 is the no-effect control and ±100 the full control effect
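After 44 h co-culture of compound, cells and HCVcc-Cre (~0.5 moi), substrate is added for 15 min at room temperature and luciferase measured over 15 sec. Cells were seeded at 1,000/well and pre-cultured 4 h.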
Pf growth 96h: Primary qHTS for delayed death inhibitors of the malarial parasite plastid, 96 hour incubation; P. falciparum luciferase reporter growth, 96 h; Potency, µM (series often up to 28.7 µM), for the others: at the highest dose activity change, negative = inhibition, most hits filed as inhibitors; hit rate 6.9% among 320,000; AID 504834, 2011; further: potency means the concentration at half of the fitted maximal effect; on the % scale 0 is the no-effect control and ±100 the full control effect
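Erythrocytes infected with luciferase-expressing P. falciparum were dispensed at 2% hematocrit and 0.05% parasitemia (final), then incubated with compounds 96 hours at 37 C in 5% CO2. Luminescence after detection reagent addition reported growth.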
The depositor's hits bear a star; ? = inconclusive; nt = not tested or not shown; [ ] = remark or other dose. Unless noted, the call rests on the fitted dose curve; in most records, active means well fitted curve in the direction sought with a large enough effect; inconclusive means small, poorly fitted or top-dose-only effect, or another doubt; inactive means no such curve, though single readings can be large; an effect the other way counts as inactive or inconclusive.

SMILES | HCMV antiviral | SARS PLpro yeast | Sm TGR block | Pf growth 48h | HCV inhibitor | Pf growth 96h
O=C(C[n+]1cccc(CNC(=O)c2ccc(OC(F)F)cc2)c1)Nc1cccc(C(F)(F)F)c1 | 27 | -13% | -9% | 5.2µM* | -7% | ?
Cc1cccc(N2CCN(C(=O)c3cn(CC(C)C)c(=O)c4c3c3ccccc3n4C)CC2)c1C | 8 | nt | -2% | nt | nt | nt
COc1ccc(NC(=O)c2csc(Cc3ccc(Cl)cc3)n2)cc1 | ? | 0% | -3% | 3% | -3% | 34%
Cc1cc(C)cc(N2CCN(C(=O)N3CCOCC3)CC2)c1 | -15 | 0% | -17% | -4% | 16% | 6.6µM*
CCOC(=O)Cn1c(=O)n(C2CCCCC2)c2nc(-c3c(F)cccc3Cl)nc(C(N)=O)c21 | -82* | nt | 3% | nt | nt | nt
COc1ccccc1CNc1nc(Nc2ccc(C)cc2C)c2sccc2n1 | -76* | nt | nt | nt | nt | nt
CCN(CC)C(=O)Cn1c(=O)n(-c2ccc(OC)cc2OC)c(=O)c2c(C)c(C(=O)N(CC)CC)sc21 | 19 | nt | 0% | nt | nt | nt
CCCCC(=O)Nc1ccc(C(=O)Nc2ccc(OC)cc2[N+](=O)[O-])cc1 | -31 | 13% | 2% | -22% | ? | 3.7µM*
COc1cc(NC(=O)CN2C(=O)c3ccccc3Sc3ccc(C(=O)N4CCCC4)cc32)cc(OC)c1 | -8 | nt | 0% | nt | nt | nt
CC(C)[C@@H](C(=O)NC1CCCC1)N1C(=O)N2CCc3c([nH]c4ccccc34)[C@@]2(C)C1=O | 23 | 0% | -12% | -46% | ? | ?
COc1ccc(Cl)cc1NCc1nnc2n1CCCCC2 | 4 | nt | 15% | nt | nt | nt
COc1cc(OC)cc(-c2oc3cccnc3c2C#CCCO)c1 | 16 | 5% | ? | 14% | 7.1µM* | ?
Cc1ccc(C(C(=O)Nc2ccc3c(c2)OCO3)N(C)C(=O)/C=C\c2ccc3c(c2)OCO3)cc1 (configuration not stated) | -38 | 2% | -4% | 13µM* | ? | 13%
Cc1c(O)ccc2c(CN3CCN(Cc4ccccc4)CC3)cc(=O)oc12 | -62* | 0% | 5% | 0% | -7% | ?
O=C(O)CC(SCC(=O)Nc1ccc(Cl)c(S(=O)(=O)N2CCOCC2)c1)C(=O)O (configuration not stated) | -30 | 1% | 7% | 41% | 7% | 71%
O=c1c(Cc2ccc(Cl)cc2Cl)c(O)ccn1CC(F)(F)F | 16 | -11% | 14% | 20% | -1% | ?
COc1ccc(CC(=O)NCC(=O)N/N=C(/C)c2ccco2)cc1 | ? | 1% | 2% | 7% | 13% | -7%
CCOC(=O)c1c(/N=C/c2c(O)n(-c3ccccc3F)c(=S)[nH]c2=O)sc2c1CCCC2 | -6 | 10% | 11µM* | nt | ? | 20%
CCn1c(SCc2ccccc2)nnc1-c1ccc(S(=O)(=O)N2CCCCC2)cc1 | -25 | -4% | 1% | 10µM* | ? | 0%
CCOC(=O)[C@]12CCC=C1N(CCC1=CCCCC1)C(=O)[C@H](CC(=O)NCc1cccs1)C2 | -4 | nt | nt | nt | nt | nt
Cc1ccc(CNCc2ccccc2Cl)s1 | -3 | nt | 4% | nt | nt | nt
Cc1ccccc1CC1(CO)CCCN(C(=O)CCN2CCCO2)C1 (configuration not stated) | 28 | -4% | -17% | 5% | 18% | 2.6µM*
CN(C)S(=O)(=O)c1cccc(NC(=O)c2sccc2-c2ccccc2)c1 | -12 | 2% | 4% | ? | -25% | ?
CN1CCc2c(sc3c2c(=O)n(-c2ccccc2)c2nnc(SCc4ccccc4)n32)C1 | -13 | 1% | ? | 6.6µM* | ? | nt
Cc1ccc(C2=CN(CCC(=O)O)C(=O)C2)cc1 | 26 | nt | nt | nt | nt | nt
SMILES | HCMV antiviral | SARS PLpro yeast | Sm TGR block | Pf growth 48h | HCV inhibitor | Pf growth 96h
S=C(Nc1cccc(Cl)c1)Nc1cccc2cnccc12 | nt | -74% | 25µM* | 0% | ? | 4.1µM*
CCOc1ccc(S(=O)(=O)N2CCOCC2)cc1NC(=O)CN1C(=O)NC(CC)(c2ccccc2)C1=O (configuration not stated) | 22 | -6% | -8% | 12µM* | -29% | ?
CC(C)c1ccc(CCNC(=O)c2ccc([N+](=O)[O-])cc2)cc1 | 0 | 5% | -8% | ? | 11µM* | ?
CCc1nc2c(OCc3ccc(F)c(F)c3)cccn2c1N(C)C(=O)c1cccs1 | -20 | nt | nt | nt | nt | nt
COc1cc2c(c(OC)c1OC)-c1c(cc(OC)c(OC)c1OC)C[C@H](C)[C@H](C)C2 | -63* | -3% | 10% | ? | 21%[8.37 µM] | ?
CCOc1ccc(S(=O)(=O)n2cnc3cc(C)c(C)cc32)cc1 | -86* | ? | 8% | 3% | 10µM* | 8%
CC(C)(C)c1ccc(C(=O)NC2(C(F)(F)F)C(=O)Nc3c2c(=O)[nH]c(=O)n3-c2ccccc2)cc1 (configuration not stated) | 5 | nt | 1% | nt | nt | nt
CN(CC(=O)Nc1cccc(S(=O)(=O)N2CCOCC2)c1)CC(=O)Nc1ccc(Cl)c(C(F)(F)F)c1 | -75* | nt | 8% | ? | ? | ?
CC12CCC(O)CC1CCC1C2CCC2(C)C(C3=CC(=O)OC3)CCC12O (configuration not stated) | -99* | nt | nt | nt | 5µM* | nt
CCOC(=O)c1sc(NC(=O)c2cccnc2)c(C#N)c1C | 17 | -7% | -3% | 40% | -2% | ?
Cc1ccc(NC(=S)Nc2cccc(-c3n[nH]c(=S)o3)c2)cc1 | -34 | -1% | 13µM* | 2% | 12% | 16%
COc1cc(/C=N/NC(=O)C2c3ccccc3Oc3ccccc32)ccc1O | -19 | 5% | -5% | ? | -18% | 13µM*
Cc1ccc([N+](=O)[O-])cc1S(=O)(=O)N1CCn2cccc2C1c1ccccc1F (configuration not stated) | 5 | nt | -33% | nt | nt | nt
Cc1cc(C)c(C)c(S(=O)(=O)NCc2ccc(C(=O)N3CCCC3)cc2)c1C | 1 | 18% | 9% | 6.6µM* | -9% | ?
CCc1nc2sc3c(c2c(=O)n1NC(=O)CCl)CCCC3 | -74* | 10µM* | 45µM* | 11% | ? | nt
Cc1ccnc(NC(=O)c2ccc([N+](=O)[O-])o2)c1 | 20 | -12% | ? | 3% | ? | ?
